The results in this text go back to PubChem BioAssay (NCI).

Common to all, as to assay: NCI-60 one-dose screen, 48 h (100 = growth as untreated, 0 = no growth, -100 = all killed)
The subject of experiment [1] is SK-MEL-2 melanoma. The conditions noted are these: 10 µM unless noted.
For experiment [2], the system named is EKVX NSCLC. The conditions noted are these: 10 µM unless noted.
Experiment [3] deals with SN12C renal. The conditions noted are these: 10 µM unless noted.
Experiment [4] deals with UO-31 renal. The conditions noted are these: 10 µM unless noted.
Experiment [5] deals with TK-10 renal. The conditions noted are these: 10 µM unless noted.
In experiment [6] the test system is ACHN renal. Particulars: 10 µM unless noted.
For experiment [7], the system named is CAKI-1 renal. Particulars: 10 µM unless noted.
In experiment [8] the test system is A498 renal. Particulars: 10 µM unless noted.
The subject of experiment [9] is CCRF-CEM leukemia. The conditions noted are these: 10 µM unless noted.
For experiment [10], the system named is MOLT-4 leukemia. Particulars: 10 µM unless noted.
The subject of experiment [11] is SR leukemia. Particulars: 10 µM unless noted.
Experiment [12] concerns RPMI-8226 leukemia. Particulars: 10 µM unless noted.
In experiment [13] the test system is OVCAR-8 ovarian. The conditions noted are these: 10 µM unless noted.
Experiment [14] deals with OVCAR-5 ovarian. Particulars: 10 µM unless noted.
The subject of experiment [15] is OVCAR-4 ovarian. Particulars: 10 µM.
Experiment [16] deals with IGROV1 ovarian. Particulars: 10 µM unless noted.
In experiment [17] the test system is OVCAR-3 ovarian. Particulars: 10 µM unless noted.
Experiment [18] relates to HS 578T breast. Particulars: 10 µM unless noted.
Experiment [19] deals with NCI/ADR-RES ovarian. The conditions noted are these: 10 µM unless noted.

This is part of a sample that, as a whole, favours compounds with a hit. Of some 83,000 tested, about 20% had one in any assay.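 Note: values are percent growth. 100 is the growth of untreated cells, values between 100 and 0 indicate rising inhibition; between -100 and 0 indicates cell death.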 Unmarked numbers belong to inactive results. Active and inactive are the calls of the source. Rule for the calls: active = growth percent below 10; inactive = the rest.

Regarding `CCOC(=O)c1nn(C2CCCCO2)c2ccc(NC(=O)CN3CCOCC3)cc12` (configuration not stated), the growth in [1] is 108%; in experiment [2], 100%; in experiment [3] it was 101%; in experiment [4], 86.6%; in [5] it was 109%; in experiment [6], 99.6%. Moreover, the growth is 84.2% in [7]; 99.9% in [8]; 1.49% (active) in experiment [9]; 96.1% in [10]; 112% in experiment [11]; 109% in [12]. Further, the growth was 99.6% in experiment [13]; 102% in [14]; 102% in experiment [15]; 102% in experiment [16]; 107% in experiment [17]; 99.3% in experiment [18]. Further, in [19], the growth was 104%.
For the compound `Cc1c(Cn2cc(COc3ccc(Br)cc3)nn2)c(C)c(Cn2cc(COc3ccc(Br)cc3)nn2)c(C)c1Cn1cc(COc2ccc(Br)cc2)nn1`, the growth in experiment [1] is 87.9%; in [2], 99.5%; in [3] it was 92.6%; in [4], 85.5%; in experiment [5] it was 67.4%; in experiment [6], 66.7%. The growth is 75.1% in experiment [7]; 80.6% in [8]; 83% in experiment [9]; 103% in [10]; 63.2% in experiment [11]; 97.9% in experiment [12]. Moreover, the growth in experiment [13] was 95.1%; in [14], 96.8%; in experiment [15], 87.3%; in experiment [16], 90.7%; in experiment [17], 88.7%; in experiment [18], 96.8%. For the same compound, the growth in experiment [19] was 101%.
As for `CCCCCCSc1ncnc2nc[nH]c12`, the growth was 105% in experiment [1]; 83.6% in experiment [2]; 92.4% in experiment [3]; 64.7% in [4]; 103% in experiment [5]; 96.8% in experiment [6]. The growth was 95.9% in [7]; 95.2% in [8]; 101% in experiment [9]; 84.7% in [10]; 85.2% in [11]; 84.8% in experiment [12]. Also, the growth in [13] is 95.5%; in experiment [14], 98.9%; in [15], 88.4%; in experiment [16] it was 82.6%; in [17], 103%; in [18], 102%. Moreover, the growth in [19] is 91.3%.
For the compound `COc1ccc(-c2cc(-c3ccc(Cl)cc3)nc(NCCCCNc3ccnc4cc(Cl)ccc34)n2)cc1`, the growth in [1] is 78%; in experiment [2], 77.3%; in [3] it was 77.1%; in experiment [4] it was 35.5%; in [5], 107%; in [6], 91.8%. Also, the growth in [7] is 64.3%; in experiment [8], 3.15% (active); in experiment [9], 7.63% (active); in experiment [10], 3.22% (active); in experiment [11] it was 9.44% (active); in experiment [12] it was 23.8%. Also, the growth was -23.3% (active) in experiment [13]; 96.2% in experiment [14]; 73.3% in experiment [15]; 60.8% in experiment [16]; 96% in [17]; 81.5% in experiment [18]. In addition, in experiment [19], the growth is 72.2%.
On to `Cn1cc(-c2nnc(-c3cn(C)c4ncc(Br)cc34)s2)c2cc(Br)ccc21`, for which the growth was 101% in experiment [1]; 69.2% in experiment [2]; 94.5% in experiment [3]; 79.8% in experiment [4]; 108% in [5]; 94.2% in [6]. The growth in experiment [7] is 73.9%; in experiment [8] it was 52.6%; in experiment [9], -27.5% (active); in experiment [10] it was 97.3%; in [11], 100%; in experiment [12], 87.4%. The growth in experiment [13] is 96.1%; in experiment [14], 88.6%; in [15], 93.8%; in experiment [16], 73.9%; in experiment [17], 100%; in experiment [19], 102%.
On to `Cn1cc(-c2nnc(-c3cn(C)c4ncccc34)o2)c2ccccc21`, for which the growth in experiment [1] is 34.4%; in experiment [2], 49.9%; in experiment [3], 28.4%; in experiment [4] it was 18%; in [5], 69.9%; in experiment [6], 36%. Also, the growth in experiment [7] is 30.9%; in experiment [8], -20.3% (active); in experiment [9], 49.8%; in experiment [10], 18.3%; in [11], 19.1%; in experiment [12] it was 31.3%. Moreover, the growth was 49.8% in [13]; 55.5% in [14]; 36.5% in experiment [15]; 28% in experiment [16]; -12% (active) in [17]; 30.9% in [18]. For the same compound, the growth in experiment [19] is 11.9%.
For `O=C1CC(c2ccc3c(c2)OCO3)Nc2ccccc21` (configuration not stated), the growth was 40.1% in experiment [1]; 48.1% in experiment [2]; 34.4% in [3]; 43.9% in experiment [4]; 40.1% in experiment [5]; 46.9% in [6]. For the same compound, the growth in experiment [7] was 33.9%; in experiment [8], -11.2% (active); in experiment [9] it was 10.8%; in experiment [10], 62.7%; in experiment [11], 19%; in experiment [12], 15.4%. Also, the growth was 22.3% in [13]; 54.3% in [14]; 51.7% in experiment [15]; 53.5% in [16]; -19.5% (active) in experiment [17]; 20.2% in experiment [18]. The growth in experiment [19] was 1.78% (active).
